Experimental data published in ChEMBL document CHEMBL3988442, “University of Dundee, Small-Polar-MMV Screening Library” (2021).

target: AMP-activated protein kinase, AMPK (Homo sapiens) (UniProt P54646+O43741+P54619+Q9UGJ0+Q9Y478+Q13131+Q9UGI9); assay: AMP-dependent Kinase enzyme assay. An in vitro enzyme assay that detects ADP turnover that is directly proportional to AMPK activity. This uses naive AMPK that is activated during the assay with MK-8722; format: functional; parameters: scale not given: direction of the effect not stated beside the values; settings: 30 µM

**Q.** With `FC(F)(F)c1nc(C2CCNCC2)no1` as the compound, how does the Percent Effect read?
**A.** Its Percent Effect is 5.73%.

**Q.** With `CC(C)c1ccccc1OCCNC(=O)N1CCC2(CC1)OCCO2` as the compound, how does the Percent Effect read?
**A.** The Percent Effect was -2.79%.

**Q.** With `CC(=O)Nc1ccc(-c2ccccc2CCN)cc1` as the compound, how does the Percent Effect read?
**A.** The Percent Effect was 3.13%.

**Q.** `Cc1cc(NCCc2c[nH]cn2)nc(-c2cccnc2)n1` was tested. Which Percent Effect did it give?
**A.** Its Percent Effect is 1.96%.

**Q.** With `O=C(NC1CC1)[C@H]1CN(Cc2ccccc2)C[C@@H]1C(=O)c1ccccc1` as the compound, how does the Percent Effect read?
**A.** Its Percent Effect is 12.8%.

**Q.** Which Percent Effect does the source give for `CC(C)(C)c1cc(=O)[nH]c(C2(N)CCCCC2)n1` here?
**A.** The Percent Effect was 2.04%.

**Q.** For `CSc1ccccc1C(=O)C1CCCN(Cc2ccccn2)C1` (stereo not given), which Percent Effect is on record?
**A.** Its Percent Effect is 18.7%.

**Q.** For `CS(=O)(=O)c1ccc(CC(=O)N2CCN3CCNC(=O)C3C2)cc1` (stereo not given), which Percent Effect is on record?
**A.** The Percent Effect was -2.22%.

**Q.** How did the Percent Effect turn out when `O=C(C1CCOCC1)N1C[C@H]2CC[C@@H]1CN(Cc1ccncc1)C2` was run?
**A.** The Percent Effect was 0.59%.

**Q.** How did the Percent Effect turn out when `CCc1ccc2ncn(Cc3ncc[nH]3)c(=O)c2c1` was run?
**A.** Its Percent Effect is 0.257%.

**Q.** `CCCc1nc(C(=O)N[C@H]2COC[C@@H]2N2CCN(C)CC2)cs1` was tested. Which Percent Effect did it give?
**A.** Its Percent Effect is -1.36%.

**Q.** For `O=C(N1CCCC1)N1C[C@H]2CC[C@@H]1CN(Cc1ccncc1)C2`, which Percent Effect is on record?
**A.** The Percent Effect was 2.18%.

**Q.** How did the Percent Effect turn out when `O=C(c1nc(=O)[nH]c2ccccc12)N1CCCC2(CCNC2)C1` (stereo not given) was run?
**A.** The Percent Effect was 1.4%.

**Q.** `O=C(c1cc2ccccc2[nH]c1=O)N1CCC2(CCCNC2)C1` (stereo not given) was tested. Which Percent Effect did it give?
**A.** Its Percent Effect is 16.8%.

**Q.** `COC(=O)N1C[C@H]2CC[C@@H]1CN(Cc1ccncc1)C2` was tested. Which Percent Effect did it give?
**A.** Its Percent Effect is 0.146%.

**Q.** With `O=C(c1ccnc(-n2cnnc2)c1)N1CCCC2(CCNC2)C1` (stereo not given) as the compound, how does the Percent Effect read?
**A.** Its Percent Effect is -3.71%.

**Q.** Which Percent Effect does the source give for `Cc1nc(CC(=O)N2CCCC[C@H](N(C)C)C2)cs1` here?
**A.** The Percent Effect was -2.31%.

**Q.** With `CCc1cccnc1NCc1cnc(N2CCOCC2)nc1` as the compound, how does the Percent Effect read?
**A.** The Percent Effect was 22.9%.

**Q.** `CCOCCC(=O)N1C[C@H]2CC[C@@H]1CN(Cc1ccncc1)C2` was tested. Which Percent Effect did it give?
**A.** The Percent Effect was 3.36%.

**Q.** Which Percent Effect does the source give for `COc1ccc(F)cc1C(=O)C1CCCN(Cc2cnc(C)s2)C1` (stereo not given) here?
**A.** The Percent Effect was 1.8%.
